Source: PubChem BioAssay
DT40 TDP1 no CPT: qHTS for Inhibitors of human tyrosyl-DNA phosphodiesterase 1 (TDP1): qHTS in cells in absence of CPT; actives 15% (n = 420,000); Potency, µM (top dose mostly 46.2 µM), most hits filed as inhibitors; DT40 Tdp1-/- hTDP1 cells, no CPT, ATP luminescence, 48 h; also: nearly all actives have a fitted effect of over 55% in size
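Compound effects on proliferation are scored in DT40 Tdp1-/-;hTDP1 cells in the absence of CPT. ATP levels (CellTiter-Glo luminescence) are recorded after a ≥48 hr, 37 °C incubation.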
IL-1B inflam inh: qHTS for Inhibitors of Inflammasome Signaling: IL-1-beta AlphaLISA Primary Screen | actives 4.7% (n = 360,000) | AID 743279, 2014 | THP-1 LPS/ATP IL-1B secretion, AlphaLISA, 16 h; stronger effect = lower value | activity change, % at 57.5 µM; in the data active = activity change below about -50%; inconclusive = mostly about -30% to -49%
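Secreted IL-1B measured by AlphaLISA bead assay after 16 h compound exposure of THP-1 cells; compounds (final up to 57.5 uM) added 1 h before LPS (250 ng/mL) and ATP (1.25 mM) stimulation; lower signal means less secretion.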
HT1080 IDH1KD tx: qHTS for induction of synthetic lethality in tumor cells producing 2HG: qHTS for the HT-1080-IDH1KD cell line; HT-1080 IDH1 knockdown viability, ATP luminescence, 48 h; Potency, µM (series often up to 46.1 µM), hits mostly cytotoxic; actives 2% (n = 360,000); AID 686971, 2013
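Luminescent ATP read-out (CellTiter-Glo, 10 min at room temperature) after 48 h compound exposure at 37 °C gave viability of IDH1-knockdown HT-1080 cells. Activity was normalised to DMSO and cell-free wells, then fitted as concentration-response curves.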
HT1080NT lethal: qHTS for induction of synthetic lethality in tumor cells producing 2HG: qHTS for the HT-1080-NT fibrosarcoma cell line. HT-1080-NT fibrosarcoma viability, CellTiter-Glo ATP luminescence, 48 h. Potency, µM (doses to about 46.1 µM), usual class: cytotoxic. actives 1.6% (n = 360,000). AID 686970, 2013;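 also: NT is the 2HG producing partner of a matched IDH1 knockdown line; nearly all actives have a fitted effect of over 55% in size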
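Fibrosarcoma NT cells, 750 per well in 5% FBS RPMI, were exposed to compound for 48 hours. Viability: CellTiter-Glo luminescence.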
DT40 TDP1 CPT: qHTS for Inhibitors of human tyrosyl-DNA phosphodiesterase 1 (TDP1): qHTS in cells in presence of CPT; chicken DT40 Tdp1-/-;hTDP1 cells + 20 nM CPT, ATP luminescence, 48 h; Potency, µM (series often up to 46.2 µM), usual class: inhibitors; actives 12% (n = 420,000); AID 686979, 2013; also: nearly all actives have a fitted effect of over 55% in size
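Chicken DT40 Tdp1-/- cells stably complemented with human TDP1 were seeded at 400 cells/well in medium containing 20 nM camptothecin, exposed to pin-transferred compounds, and grown at 37 °C for at least 48 hr. Viability was read as ATP luminescence.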
Large screens that a line does not name were inactive. An excerpt weighted towards active compounds, which were near 19% of everything screened. Unless noted, calls follow the shape of the dose curve; as a rule, active = well fitted curve in the direction sought with a large enough effect; inconclusive = small, poorly fitted or top-dose-only effect, or another doubt; inactive = no such curve, though single readings can be large; an effect the other way counts as inactive or inconclusive.

COc1ccc(C(=O)c2[nH]c(N)c(C(=O)NCCc3c[nH]c4ccccc34)c2-c2ccccc2Br)cc1	DT40 TDP1 no CPT inconclusive, HT1080 IDH1KD tx inconclusive, HT1080NT lethal inconclusive, DT40 TDP1 CPT 13µM
O=C1CNC(=S)N1CCc1ccc(Cl)cc1	DT40 TDP1 no CPT 16.4µM
Cn1c(SCc2ccc(C(F)(F)F)cc2)nc2c([nH]c3ccccc32)c1=O	DT40 TDP1 no CPT 18µM, DT40 TDP1 CPT 9.2µM (no result: IL-1B inflam inh, HT1080 IDH1KD tx, HT1080NT lethal)
CC(=O)c1ccc(-n2cc(-c3ccc(C(C)(C)C)cc3)[n+]3c2SCCC3)cc1	DT40 TDP1 no CPT 0.16µM, HT1080 IDH1KD tx inconclusive, HT1080NT lethal inconclusive, DT40 TDP1 CPT 0.21µM
COc1ccc(/C=N/OC(=O)Nc2ccccc2OC)cc1	DT40 TDP1 no CPT 1.6µM, HT1080 IDH1KD tx 5.8µM, HT1080NT lethal 9.2µM, DT40 TDP1 CPT 1.5µM
COC(=O)c1sc(NC(=O)COc2ccc(C)cc2)nc1C	IL-1B inflam inh -63
Cc1cc(Nc2cccc(C(F)(F)F)c2)nc2ccc(NC(=O)Cc3ccc(Cl)cc3)cc12	DT40 TDP1 no CPT 23µM, DT40 TDP1 CPT inconclusive (no result: IL-1B inflam inh, HT1080 IDH1KD tx, HT1080NT lethal)
COc1ccc(C)cc1NC(=O)CCNS(=O)(=O)c1ccc2c(c1)CCC(=O)N2	none
CCN1C(=O)c2ccccc2S(=O)c2ccc(C(=O)NCc3ccc(OC)cc3)cc21 (configuration not stated)	DT40 TDP1 no CPT inconclusive, DT40 TDP1 CPT inconclusive
Cc1ccc(NC(=O)C2CCCN(S(=O)(=O)c3ccc(C)cc3)C2)cc1 (configuration not stated)	DT40 TDP1 no CPT 16.4µM, DT40 TDP1 CPT 16.4µM (no result: IL-1B inflam inh, HT1080 IDH1KD tx, HT1080NT lethal)
CC(CCCN1CCCC1)Nc1ccnc2cc(Cl)ccc12 (configuration not stated)	DT40 TDP1 no CPT 23µM, IL-1B inflam inh inconclusive, HT1080 IDH1KD tx inconclusive, DT40 TDP1 CPT inconclusive
CCN1C(=NCCc2ccccn2)N[C@@H](c2cccc(C(F)(F)F)c2)C(C(=O)OC)=C1C	DT40 TDP1 no CPT 16.4µM, IL-1B inflam inh inconclusive, DT40 TDP1 CPT 11.2µM
Cc1ccc(NC(=O)C[n+]2ccn(C3=C([O-])c4ccccc4C3=O)c2)cc1	none
COc1ccc(OC)c(NC(=O)c2ccc(OCC(=O)N3CCOCC3)c(OC)c2)c1	DT40 TDP1 no CPT inconclusive
COc1cc2ccccc2cc1C(=O)N(CCN(C)C)c1nc2ccc(C)cc2s1	DT40 TDP1 no CPT inconclusive, HT1080 IDH1KD tx 16µM, HT1080NT lethal 23µM, DT40 TDP1 CPT inconclusive
O=C(O)CCN1C(=O)/C(=C\c2cccc(Oc3ccccc3)c2)SC1=S	none
O=C1c2ccccc2NC(c2ccccc2O)N1Cc1ccco1 (configuration not stated)	DT40 TDP1 no CPT 16µM, DT40 TDP1 CPT inconclusive (no result: IL-1B inflam inh, HT1080 IDH1KD tx, HT1080NT lethal)
Fc1ccc(-c2cn(-c3ccccc3)c3[n+]2CCS3)cc1	DT40 TDP1 no CPT 23µM, HT1080NT lethal inconclusive, DT40 TDP1 CPT inconclusive
COC(=O)c1nc2n(n1)C(c1cc(OC)ccc1OC)C(C(=O)Nc1ccc(C)cc1C)=C(C)N2 (configuration not stated)	none (no result: IL-1B inflam inh, HT1080 IDH1KD tx, HT1080NT lethal)
CCOC(=O)c1ccc(CNCc2ccc(C)cc2)cc1	none
CCOC(=O)[C@]12CCC=C1N(Cc1ccco1)C(=O)[C@H](CC(=O)NCC13CC4CC(CC(C4)C1)C3)C2	DT40 TDP1 no CPT inconclusive, HT1080 IDH1KD tx inconclusive, HT1080NT lethal inconclusive, DT40 TDP1 CPT inconclusive
N#CC1=C(N)Oc2n[nH]c(-c3ccccc3)c2C1c1ccsc1 (configuration not stated)	DT40 TDP1 no CPT 12µM, DT40 TDP1 CPT inconclusive
C=CCn1c(Cc2ccc(OC)cc2)nnc1SCC(=O)NCCc1ccccc1	none
O=C(NC1CCCC1)C(c1ccccn1)N(C(=O)c1csnn1)c1ccccc1F (configuration not stated)	none
CC(=O)Nc1ccc(N)cc1	none (no result: HT1080 IDH1KD tx, HT1080NT lethal)
COc1ccc(CC(=O)Nc2ccc3nc(Nc4cccc(Cl)c4)cc(C)c3c2)cc1	DT40 TDP1 no CPT 5.8µM, DT40 TDP1 CPT 6.5µM (no result: IL-1B inflam inh, HT1080 IDH1KD tx, HT1080NT lethal)
